According to the antibiotic and cytotoxicity screens of Wong et al. (2023):
The campaign covered roughly 39,000 compounds. About 500 (1.3%) were called active. What follows is part of a selection rich in actives, with near analogues and random picks from the rest.

The compounds below were run on S. aureus RN4220 (assay: growth inhibition call (relative growth <= 0.2)). Details: 50 µM.

Growth inhibition call, inactive:
C[C@@H]1CCCCO[C@H](CN(C)C(=O)NC2CCCCC2)[C@H](C)CN([C@@H](C)CO)C(=O)c2cc(NC(=O)Nc3ccc4c(c3)OCO4)ccc2O1, COc1ccccc1NC(=O)C1=C(C)N=C(SCC(=O)Nc2ccccc2[N+](=O)[O-])C(C#N)[C@@H]1c1ccccc1F (stereo partly specified), C[C@@H]1CN([C@@H](C)CO)C(=O)c2cc(NS(=O)(=O)c3cn(C)cn3)ccc2O[C@@H](C)CCCCO[C@@H]1CN(C)S(=O)(=O)c1cccs1, C=CCc1ccc(O[C@@H]2O[C@H](CO[C@@H]3O[C@@H](C)[C@H](O)[C@@H](O)[C@H]3O)[C@@H](O)[C@H](O)[C@H]2O)c(O)c1, CCS(=O)(=O)N1C[C@]2(CN(C2)S(=O)(=O)c2cn(cn2)C)c2c([nH]c3cc(ccc23)OC)[C@H]1CO, C[C@@H]1CN([C@@H](C)CO)C(=O)c2c(c3ccccc3n2C)-c2ccccc2CO[C@H]1CN(C)Cc1ccc(C(=O)O)cc1, COC1C=COC2(C)Oc3c(C)c(O)c4c(O)c(c(C=NN5CCN(C)CC5)c(O)c4c3C2=O)NC(=O)C(C)=CC=CC(C)C(O)C(C)C(O)C(C)C(OC(C)=O)C1C (stereo unspecified), C[C@H]1CN([C@@H](C)CO)C(=O)c2cc(NC(=O)Nc3ccc(C(F)(F)F)cc3)ccc2O[C@H]1CN(C)Cc1ccc(C(=O)O)cc1, C[C@@H]1CCCCO[C@@H](CN(C)S(=O)(=O)c2cn(C)cn2)[C@@H](C)CN([C@@H](C)CO)C(=O)c2cc(NC(=O)CCCN(C)C)ccc2O1, CS(=O)(=O)N1[C@@H]2c3ccc(-c4ccccc4)c(=O)n3C[C@H]1[C@H](CO)[C@H]2C(=O)NCC1CC1, O=C(C[C@H]1C[C@@H]2c3cc(NC(=O)Nc4ccc(C(F)(F)F)cc4)ccc3O[C@@H]2[C@H](CO)O1)NCCc1ccccc1, C[C@@H]1CCCCO[C@@H](CN(C)C(=O)Nc2ccccc2)[C@@H](C)CN([C@H](C)CO)C(=O)c2cc(NC(=O)Cc3ccccc3)ccc2O1, C[C@H](CO)N1C[C@H](C)[C@@H](CN(C)C(=O)Nc2ccc(C(F)(F)F)cc2)Oc2c(NS(C)(=O)=O)cccc2C1=O, COc1c(C)cc(-c2cc3c(c(-c4ccccc4)n2)[Si](C(C)C)(C(C)C)O[C@H]3c2ccccc2)cc1C, COc1ccc(S(=O)(=O)N(C)C[C@@H]2Oc3ccc(NC(=O)Nc4cccc5ccccc45)cc3C(=O)N([C@@H](C)CO)C[C@@H]2C)cc1, C[C@@H]1CN([C@H](C)CO)C(=O)c2cc(NS(=O)(=O)c3cn(C)cn3)ccc2O[C@H]1CN(C)Cc1ccc(C(=O)Nc2ccccc2N)cc1, C[C@@H]1CN([C@H](C)CO)C(=O)c2cc(NS(=O)(=O)c3ccc(F)cc3)ccc2O[C@@H](C)CCCCO[C@H]1CN(C)C(=O)Nc1ccccc1, CN(C)c1ncnc2c1ncn2[C@H]1O[C@@H](CO)[C@@H](N)[C@@H]1O, C[C@H]1CN([C@@H](C)CO)C(=O)c2cc(NC(=O)NC3CCCCC3)ccc2O[C@H]1CN(C)C(=O)Nc1cccc2ccccc12, C[C@@H]1CN([C@H](C)CO)C(=O)c2cccc(NC(=O)NC3CCCCC3)c2O[C@H]1CN(C)C(=O)Nc1ccc(C(F)(F)F)cc1, COCCNC(=O)C[C@@H]1CC[C@H]2[C@@H](COC[C@H](O)CN2S(=O)(=O)c2ccccc2C)O1, CC1CCC(C(C)C)C(=O)C1 (stereo unspecified), C[C@H](CO)N1C[C@H](C)[C@H](CN(C)CC2CC2)OCCCC[C@H](C)Oc2ccc(NC(=O)Nc3ccc(C(F)(F)F)cc3)cc2C1=O, CS(=O)(=O)NCc1cnc2n1CCN(C(=O)[C@H]1CCOC1)CC2, Cc1ccc(S(=O)(=O)N2CCN(CC(=O)N/N=C/c3ccccn3)CC2)cc1, COc1ccc(S(=O)(=O)N(C)C[C@@H]2Oc3c(NC(=O)Nc4c(C)noc4C)cccc3C(=O)N([C@@H](C)CO)C[C@H]2C)cc1, O=C(C[C@@H]1CC[C@H]2[C@@H](COC[C@H](O)CN2C(=O)Nc2cc(Cl)cc(Cl)c2)O1)N1CCOCC1, C=CC[C@H](CC(=O)NCCO)C(=O)N[C@H](COC(=O)[C@@H](CC=C)CC(=O)OC(C)(C)C)Cc1ccccc1, C[C@@H]1CN([C@@H](C)CO)C(=O)c2cc(NC(=O)CCN3CCOCC3)ccc2O[C@H]1CN(C)S(=O)(=O)c1ccc(F)cc1, C[C@H]1CN([C@@H](C)CO)S(=O)(=O)c2ccc(C#Cc3cccnc3)cc2O[C@H]1CN(C)C(=O)CN(C)C, Nc1cc(=O)[nH]c(=O)n1Cc1ccccc1, O=C(Nc1ccc([N+](=O)[O-])cc1Cl)c1cc(Cl)ccc1O, C[C@@H]1CN([C@@H](C)CO)C(=O)Cc2cc(NC(=O)Nc3ccc(F)cc3)ccc2O[C@@H]1CN(C)Cc1ccc(C(=O)Nc2ccccc2N)cc1, O=C(C[C@H]1CC[C@H]2[C@@H](COC[C@H](O)CN2C(=O)Nc2cccc(Cl)c2)O1)NCCCN1CCOCC1, C(=N\n1cnnc1)/c1ccco1, C#CCN([C@H](/C=C/C1CC1)[C@@H](O)Cc1ccccc1)[C@@H](Cc1ccc(-n2cc(C(=O)NO)nn2)cc1)C(=O)OC, CCCCC[C@@H](O)C[C@@H](O)CC(=O)O[C@@H](CCCCC)C[C@@H](O)CC(=O)OC[C@@H](O)[C@@H](O)[C@@H](O)[C@@H](O)CO, C[C@@H]1CCCCO[C@@H](CN(C)C(=O)C2CCCCC2)[C@@H](C)CN([C@@H](C)CO)C(=O)c2cc(NC(=O)Nc3ccc(C(F)(F)F)cc3)ccc2O1, CC(=O)Nc1ncc([N+](=O)[O-])s1, C[C@H](CO)N1C[C@H](C)[C@@H](CN(C)Cc2ccc(Cl)c(Cl)c2)Oc2c(NS(=O)(=O)c3ccccc3)cccc2C1=O, CC1C(NC(=O)C(=NOC(C)(C)C(=O)O)c2csc(N)n2)C(=O)N1S(=O)(=O)O (stereo unspecified), CCC(=O)Nc1ccc(Cl)cc1, Cc1noc(C)c1S(=O)(=O)N(C)C[C@H]1Oc2ccc(NS(=O)(=O)c3ccccc3)cc2CC(=O)N([C@H](C)CO)C[C@@H]1C, C[C@@H]1CN([C@H](C)CO)C(=O)Cc2cc(NC(=O)Nc3ccc(C(F)(F)F)cc3)ccc2O[C@@H]1CN(C)Cc1ccc(-c2ccccc2)cc1, O=C(C[C@H]1CC=CCCC(=O)OCCNC1=O)NCCO, CCOC(=O)c1ccc(N2NC(=O)/C(=C/c3ccc([N+](=O)[O-])o3)C2=O)cc1, C[C@@H]1CCCCO[C@@H](CN(C)Cc2ccccc2)[C@@H](C)CN([C@@H](C)CO)C(=O)c2cc(NS(=O)(=O)c3ccc(F)cc3)ccc2O1, CC(C)NC(=O)N(C)C[C@H]1Oc2ccc(NC(=O)NC3CCCCC3)cc2C(=O)N([C@H](C)CO)C[C@@H]1C, COc1ccc(-c2ccc3c(c2)O[C@H](CN(C)CC2CCOCC2)[C@@H](C)CN([C@H](C)CO)S3(=O)=O)cc1, Cc1cc(O)cc(=O)[nH]1, O=C(C[C@@H]1CC[C@H]2[C@@H](COC[C@H](O)CN2S(=O)(=O)c2ccc(Cl)cc2)O1)NCC1CCCCC1, C[C@@H]1CCCCO[C@@H](CN(C)S(=O)(=O)c2cccs2)[C@H](C)CN([C@H](C)CO)C(=O)c2cc(NC(=O)Nc3ccc(F)cc3)ccc2O1, Cc1noc(C)c1CO, C[C@H](CO)N1C[C@H](C)[C@@H](CN(C)CC2CC2)OCCCC[C@H](C)Oc2ccc(NC(=O)CCCCCC(=O)Nc3ccccc3N)cc2C1=O, CCC=C(C(=O)NC1C(=O)N2C(C(=O)OCOC(=O)C(C)(C)C)=C(COC(N)=O)CSC12)c1csc(N)n1.Cl (stereo unspecified), CC(C)[C@@H](CS(=O)(=O)C(C)C)N1C(=O)[C@@](C)(CC(=O)O)C[C@H](c2cccc(Cl)c2)[C@H]1c1ccc(Cl)cc1, Cc1noc(C[C@@H]2C[C@@H]3CN(S(C)(=O)=O)C[C@@H]3O2)n1, CC(C)c1cc2c(cc1S(=O)(=O)O)[C@@]1(C)CCC[C@@](C)(C(=O)O)[C@@H]1CC2

Growth inhibition call, active:
Cc1nnc(SCC2=C(C(=O)O)N3C(=O)[C@@H](NC(=O)Cn4cnnn4)[C@H]3SC2)s1, CNC[C@H]1OCCCC[C@@H](C)Oc2ccc(NC(=O)Nc3ccc(C(F)(F)F)cc3)cc2C(=O)N([C@H](C)CO)C[C@H]1C, CC(N)O.Cc1cc(CC(C)CC(C)(C)C)n(O)c(=O)c1 (stereo unspecified), CON=C(C(=O)NC1C(=O)N2C(C(=O)O)=C(CSC(=O)c3ccco3)CSC12)c1csc(N)n1.Cl (stereo unspecified), O=C(C[C@H]1CC[C@@H]2[C@H](COC[C@@H](O)CN2C(=O)Nc2cccc(Cl)c2)O1)NCc1ccccc1F, CO[C@H](CN(C)S(=O)(=O)c1cn(C)cn1)[C@H](C)CN(C(=O)Nc1ccc(C(F)(F)F)cc1)[C@@H](C)CO, c1ccc(CCNc2ccnc3cc4ccccc4cc23)cc1, C[C@H]1CN([C@@H](C)CO)C(=O)c2cc(NC(=O)Nc3ccc(C(F)(F)F)cc3)ccc2O[C@H]1CN(C)Cc1ccccc1, N=C(N)NCCC[C@@H](NC(=O)CC1(CC(=O)N2CCN([C@H]3c4ccccc4NC(=O)c4ccccc43)CC2)CCCC1)C(=O)NCCn1c(=O)n(-c2ccccc2)n(-c2ccccc2)c1=O, COc1c(N2CCNC(C)C2)c(F)cc2c(=O)c(C(=O)O)cn(C3CC3)c12 (stereo unspecified), CC1COc2c(N3CCN(C)CC3)c(F)cc3c(=O)c(C(=O)O)cn1c23 (stereo unspecified), C[C@@H]1CN([C@@H](C)CO)C(=O)c2cccc(NS(C)(=O)=O)c2O[C@@H]1CN(C)C(=O)Nc1ccc(C(F)(F)F)cc1, CN(C)c1ccc(O)c2c1C[C@H]1C[C@H]3[C@H](N(C)C)C(=O)[C@@H](C(N)=O)C(=O)[C@@]3(O)C(=O)[C@H]1C2=O
